An excerpt weighted towards active compounds, which were near 2.7% of everything screened.
GLP1R cytotox: cytotoxic in the GLP-1 receptor inverse agonist counter-screen; HEK293 cAMP-luciferase reporter cells, luminescence, 24 h; Potency, µM (highest dose often 38.3 µM), inactives show top-dose activity change, negative = inhibition, hits mostly inhibitors; actives 0.13% (n = 410,000); AID 624418;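 also: loss of luciferase light is scored as toxicity; % is scaled to controls: 0 for no effect and ±100 for the full control effect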
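To flag toxic compounds, the library was rerun on cells for 24 hr at 37 deg C and 5% CO2. Viability-linked luminescence was captured 12 min after adding luciferase detection reagent.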
a7 integrin act: integrin-mediated muscular dystrophy alleviation activation. alpha7betagal myoblasts, beta-gal FDG fluorescence, 48 h. Potency, µM (titrated, usually from 38.3 µM), inactives show at the top dose activation, actives largely listed as activators. actives 0.064% (n = 350,000). AID 624291;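 also: 100% = response of the positive control SU9516; nearly all actives have a fitted effect of over 60% in size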
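Alpha7betagal+/- myoblasts (passage 13) were plated 16-24 hr, then exposed to compounds (1:260 dilution of DMSO stock) for 48 hours at 37C. After MPER lysis, β-galactosidase reporter activity was read as FDG fluorescence (ex 480/em 540) after 30 minutes.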
BRCA1 expr up: activators of BRCA1 expression | MCF7-BRCA1-FFLuc reporter, luminescence, 48 h; response scale: scaled: vehicle 0%, 10 µM genistein 100% | actives 1.1% (n = 380,000) | Potency, µM (doses to about 46.1 µM), without a hit: top-dose activation, most hits filed as activators; also: nearly all actives have a fitted effect of over 80% in size
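Reporter cells (MCF7, BRCA1 promoter-firefly luciferase) received library compounds across a concentration series for 48 h. End-point luminescence was measured and concentration-effect curves derived after normalization.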
GLP1R inv ag: inverse agonists of human GLP-1 receptor; actives 1.6% (n = 410,000); HEK293 GLP-1R CRE-luciferase, luminescence, 24 h; GLP-1R form is constitutively active; P43220; Potency, µM (series often up to 38.3 µM), for the others: at the highest dose activity change, negative = inhibition, hits mostly inhibitors; AID 624417; also: % is scaled to controls: 0 for no effect and ±100 for the full control effect; nearly all actives have a fitted effect of over 55% in size
Target sequence (P43220 whole entry, looked up): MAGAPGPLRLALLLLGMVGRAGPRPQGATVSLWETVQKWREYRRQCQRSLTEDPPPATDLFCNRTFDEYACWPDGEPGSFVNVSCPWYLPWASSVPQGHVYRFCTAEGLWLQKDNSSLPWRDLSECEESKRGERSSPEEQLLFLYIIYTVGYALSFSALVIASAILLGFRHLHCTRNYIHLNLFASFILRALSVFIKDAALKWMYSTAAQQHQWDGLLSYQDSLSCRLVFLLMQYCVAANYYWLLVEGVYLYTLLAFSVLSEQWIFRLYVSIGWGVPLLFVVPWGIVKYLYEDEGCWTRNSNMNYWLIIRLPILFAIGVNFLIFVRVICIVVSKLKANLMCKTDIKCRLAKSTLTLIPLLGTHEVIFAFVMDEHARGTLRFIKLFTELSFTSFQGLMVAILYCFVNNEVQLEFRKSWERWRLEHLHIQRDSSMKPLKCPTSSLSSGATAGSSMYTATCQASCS
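Inverse agonists were sought by their lowering of basal cAMP reporter luciferase output in HEK293 cells stably carrying constitutively active human GLP-1R, after 24 h compound treatment.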
GLP-1R agonist: agonists of human GLP-1 receptor. HEK293 GLP-1R CRE-luciferase, luminescence, 4-6 h; cells express a hypersensitive GLP-1R form. P43220. actives 0.007% (n = 380,000). AID 624172. Potency, µM (doses to about 45.6 µM), inactives show at the top dose activation, hits mostly activators; also: % of control where 0% means no effect
* = called active by the depositor; ? = inconclusive; . = no result shown; [ ] = another dose, or the depositor's remark. Calls follow the shape of the dose curve; as a rule, active = well fitted curve in the direction sought with a large enough effect; inconclusive = small, poorly fitted or top-dose-only effect, or another doubt; inactive = no such curve, though single readings can be large; an effect the other way counts as inactive or inconclusive. Potency is read from the fitted curve at half-maximal effect.

SMILES | GLP1R cytotox | a7 integrin act | BRCA1 expr up | GLP1R inv ag | GLP-1R agonist
COCCn1c(=N)c(S(=O)(=O)c2ccc(Br)cc2)cc2c(=O)n3ccccc3nc21 | 0% | 4.5µM* | 21% | 24% | 7%
COCOCCn1cc(CN2CCS(=O)(=O)N(Cc3ccc(-c4ccc(Cl)c(Cl)c4)cc3)C(C)C2=O)nn1 (configuration not stated) | -26% | -60% | -68% | 11µM* | 0%
CCCc1cnc2c(c1SCC(=O)Nc1ccc([N+](=O)[O-])cc1)c(=O)n(C)c(=O)n2C | 4% | . | . | 2% | .
O=C(CSc1cn(CCNC(=O)c2ccccc2F)c2ccccc12)Nc1ccc(F)cc1 | -16% | . | -1% | ? | -1%
Cc1cccc(-n2c(CCc3ccccc3)nnc2SCC(=O)c2ccccc2)c1 | ? | 10% | -69% | 5µM* | -2%
CCNC(=O)c1sc2cc(C)ccc2c1Cl | 0% | 2% | 7.1µM* | 45% | 20%
CN(C)c1ccc(C=Nc2cnc3ccccc3c2)cc1 | . | . | 27% | . | .
Cc1cc(C)nc(-n2nc(C)cc2NC(=O)CN2CCC(C)CC2)n1 | 5µM* | -41% | -47% | ? | 17%
O=c1c(Br)c(N2CCCC2)cnn1-c1ccccc1 | 0%[1.53 µM] | 12% | ? | -5% | 0%
COc1ccc(NC(=O)c2c(N)c(C(=O)c3ccc(C)cc3)n3ccccc23)cc1OC | 0% | . | . | -10% | .
COC(=O)c1ccc(NC(=O)C(=O)NCCc2sc(-c3cccc(F)c3)nc2C)cc1 | 1% | . | . | 12% | .
COc1ccc(Nc2c3c(nc4ccccc24)CCCC3)cc1OC | -4% | -6% | -17% | -20% | 1%
COCCCNS(=O)(=O)c1ccc(N2CCCCS2(=O)=O)cc1 | -4% | . | . | -6% | .
COc1ccccc1/C=N\Nc1ccccc1[N+](=O)[O-] | 12% | -15% | 10µM* | 34% | -1%
O=C(NCCCO)C(=O)NCC(c1ccc2c(c1)OCO2)N1CCOCC1 (configuration not stated) | 3% | . | . | 5% | .
O=C(C[n+]1csc2ccccc21)c1ccc(O)c(O)c1 | . | . | 11% | . | .
CC(C)Cn1c(=O)c2ccccc2n2c(CCC(=O)Nc3ccc(F)cc3)nnc12 | -3% | . | . | 6% | .
COc1cc2c(NC3CCN(C)CC3)nc(N3CCN(C)CC3)nc2cc1OCCCN(C)C | . | . | 0% | . | .
CCN(CC)C(=O)c1ccc2nc3ccccc3nc2c1 | 3% | -13% | -75% | 0% | 4%
CC1CCCCC1NC(=S)NC(=O)c1cccs1 (configuration not stated) | ? | -36% | 3% | 8.9µM* | 6%
O=C(NCc1ccccc1)C(=O)Nc1nccs1 | -26% | 7% | -22% | -23% | 0%
Cc1ccc(S(=O)(=O)c2cn(Cc3ccccc3Cl)c3ccc(F)cc3c2=O)cc1 | 4% | . | . | 9% | .
Cc1ccc2c(=O)c(C(=O)c3ccc(Cl)cc3)cn(CC(=O)Nc3ccc4c(c3)OCCO4)c2n1 | 1% | . | . | 5% | .
O=C(Nc1ccc2c(c1)OCCO2)C(=O)c1c[nH]c2ccccc12 | -29% | 9% | 17% | ? | -1%
CCOC(=O)c1[nH]c(C)c(CCC(=O)N2CCN(c3cccc(C)c3C)CC2)c1C | 2% | . | . | ? | .
SMILES | GLP1R cytotox | a7 integrin act | BRCA1 expr up | GLP1R inv ag | GLP-1R agonist
COc1ccc(CCNC(=O)C(=O)NCC(c2cccs2)S(=O)(=O)c2ccccc2)cc1 (configuration not stated) | -11% | . | . | -11% | .
Cc1ccc(NC(=O)c2cnn(-c3ccccc3)c2C)cc1C | 1% | -2% | ? | ? | -11%
COc1ccc(-c2nnc(-c3cccnc3)o2)cc1OC | -4% | 41%[7.66 µM] | 90% | 31% | ?
O=C(O)C=C1CCN(c2ncc(C(F)(F)F)cc2Cl)CC1 | 9% | 13% | 11µM* | 14% | 17%
COc1ccccc1C(=O)Nc1ccc(OCC(=O)N2CC(C)CC(C)C2)cc1 (configuration not stated) | 4% | ? | 9% | 10µM* | -5%
C=C1C=C(C)n2ncc(C(=O)Nc3ccc(C)cn3)c2N1 | . | . | -8% | . | .
COc1cccc(C(=O)Nc2ccc(F)c(F)c2F)c1 | 0% | 3% | 3.5µM* | -15% | 2%
CCCCOc1ccc(C(=O)NCC(=O)N2CC(C)CC(C)C2)cc1 (configuration not stated) | -1% | 6% | -4% | 11µM* | -1%
Cc1nc(/C(N)=N/OC(=O)c2cccc(Cl)c2)c(C(F)(F)F)o1 | -18% | ? | -22% | 6% | 6%
Cc1[nH]nc2ncc(C(=O)c3ccccc3O)cc12 | -5% | ? | 12% | 10µM* | -11%
CC(NCC(O)COc1ccc2ccccc2c1)c1ccccc1 (configuration not stated) | ? | -70% | 1% | 2.8µM* | 10%
CC(C)(C)SCCNS(=O)(=O)c1ccc(F)cc1 | 5% | 11% | -19% | -8% | -3%
CCOC(=O)c1ccc(CNC(=O)CCC(=O)O)cc1 | -12% | 13% | 14% | 2% | -2%
c1ccc(CN2CCN(c3cnc4ccccc4n3)CC2)cc1 | 3% | 3% | ? | 10% | ?
Cc1ccccc1-c1nc(Cc2ccccc2)no1 | 0% | 24% | 10µM* | -22% | -1%
C=C(C1=CCN(S(=O)(=O)C(C)(C)C)[C@@H]1CCO)c1ccccc1 | 2% | -9% | -7% | 7.9µM* | -1%
Cc1cc(N/N=C/c2ccccc2)nc(NCc2ccccc2)n1 | -32% | -43% | -45% | ? | -6%
O=C(CN1CCCCCCC1)NC(=O)NC1CCCCC1 | 1% | 13% | 73% | 4µM* | 5%
Cc1ccccc1NC(=O)c1ccc(F)c(S(=O)(=O)N(C)C2CCCCC2)c1 | -1% | . | . | 10µM* | .
CCOC(=O)c1sc(N)c(C(=O)OCC)c1C | 1% | 34% | 73% | 55% | ?
c1csc(-c2nc(NCC3CCCO3)c3ccccc3n2)c1 (configuration not stated) | -12% | 8% | -17%[36.9 µM] | ? | 16%
CCC(C)Sc1cccc(-c2nc3cnccn3c2NC2CCCCC2)c1 (configuration not stated) | 113% | -35% | -65% | 10µM* | -2%
O=C(COc1ccccc1F)OCc1cc(=O)n2nc(-c3cccs3)sc2n1 | 3% | . | 0% | 5% | .
CCOc1ccc(NC(=O)CSc2nccn2-c2cccc(C)c2C)cc1 | -7% | . | -34% | ? | 2%
O=C(NCc1ccccc1)c1cc2sccc2n1Cc1ccc(F)cc1 | 3% | . | -23% | 10µM* | -3%
CCN(CC)CCNC(=O)c1[nH]c2ccccc2c1Sc1ccc(Cl)cc1 | -12% | . | . | ? | .

Source: PubChem
